Test results as given in PubChem BioAssay (NCI).
The panel holds about 83,000 compounds, 20% with a hit somewhere; the sample as a whole holds those more often.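 48-hour exposure, single concentration, 96-well plates; percent growth endpoint where 0 means no net growth. Active: below 10.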 Active and inactive are the calls of the source.

What was measured:
Test in all cases: NCI-60 one-dose screen, 48 h (100 = growth as untreated, 0 = no growth, -100 = all killed)
Settings in all cases: 10 µM unless noted
HCT-15 colon = test system: HCT-15 colon
HT29 colon = test system: HT29 colon
SNB-75 CNS = test system: SNB-75 CNS
SNB-19 CNS = test system: SNB-19 CNS
U251 CNS = test system: U251 CNS
PC-3 prostate = test system: PC-3 prostate
SK-MEL-5 melanoma = test system: SK-MEL-5 melanoma
UACC-62 melanoma = test system: UACC-62 melanoma
LOX IMVI melanoma = test system: LOX IMVI melanoma
SK-MEL-28 melanoma = test system: SK-MEL-28 melanoma

Row | SMILES | growth (HCT-15 colon) | growth (HT29 colon) | growth (SNB-75 CNS) | growth (SNB-19 CNS) | growth (U251 CNS) | growth (PC-3 prostate) | growth (SK-MEL-5 melanoma) | growth (UACC-62 melanoma) | growth (LOX IMVI melanoma) | growth (SK-MEL-28 melanoma)
1 | COc1ccc2c(c1)c(-c1noc(C(=O)c3cn(C)c4ccc(Br)cc34)n1)cn2C | 113% (inactive) | 92.5% (inactive) | 101% (inactive) | 102% (inactive) | 101% (inactive) | 95.3% (inactive) | 100% (inactive) | 93% (inactive) | 96.8% (inactive) | 117% (inactive)
2 | N=C(N)c1ccc(-c2ccc(-c3ccc(Cl)cc3)s2)nc1 | -78.1% (active) | -38.1% (active) | 95.8% (inactive) | 49.9% (inactive) | -68.1% (active) | -75.3% (active) | 82.8% (inactive) | 89.9% (inactive) | -89% (active) | 108% (inactive)
3 | O=C1c2cc(Cl)ccc2S(=O)(=O)c2c(NCCCNCCO)nc3ccccc3c21 | -65.4% (active) | -78.8% (active) | 32.6% (inactive) | 56.4% (inactive) | -15.8% (active) | -14.2% (active) | 11.3% (inactive) | 2.05% (active) | -76.8% (active) | 6.11% (active)
4 | Cc1ccc(NC(=S)NNC(=S)NNc2ccccc2)cc1C | 103% (inactive) | 104% (inactive) | 107% (inactive) | 106% (inactive) | 96.8% (inactive) | 55.7% (inactive) | 95.7% (inactive) | 104% (inactive) | 106% (inactive) | 115% (inactive)
5 | N#Cc1cccc(F)c1 | 97.8% (inactive) | 104% (inactive) | 127% (inactive) | 94.4% (inactive) | 110% (inactive) | 102% (inactive) | 107% (inactive) | 102% (inactive) | 107% (inactive) | 117% (inactive)
6 | Brc1ccc(-n2cc(-c3nn[nH]n3)c(-c3cccs3)n2)cc1 | 95.3% (inactive) | 113% (inactive) | 92.5% (inactive) | 90.9% (inactive) | 93% (inactive) | 98.9% (inactive) | 101% (inactive) | 92.7% (inactive) | 101% (inactive) | 103% (inactive)
7 | Fc1ccc(Nc2nc3nonc3nc2Nc2ccc(I)cc2)cc1 | 6.8% (active) | 3% (active) | -5.57% (active) | 18.6% (inactive) | -45% (active) | 4.86% (active) | -72.7% (active) | -21.4% (active) | -26.9% (active) | 17.1% (inactive)
8 | O=C1/C(=C/c2ccc(-c3ccc(Br)cc3)o2)SC(=S)N1CCc1ccc(O)cc1 | 78.9% (inactive) | 76.8% (inactive) | 37.9% (inactive) | 85.5% (inactive) | 78.9% (inactive) | 61.3% (inactive) | 92.5% (inactive) | 49.6% (inactive) | 71.7% (inactive) | 103% (inactive)
9 | Oc1ccc(CN2CCC(N3CCCCC3)CC2)c2cccnc12 | 18% (inactive) | 105% (inactive) | 25.4% (inactive) | 23.7% (inactive) | 17.6% (inactive) | 17.9% (inactive) | -29.4% (active) | 14.9% (inactive) | 17.8% (inactive) | 33.4% (inactive)
10 | COc1cc(-c2nc(SCC(C)C)nc(Nc3cccc4ccccc34)c2C#N)cc(OC)c1OC | 74.3% (inactive) | 89.9% (inactive) | 94.3% (inactive) | 106% (inactive) | 59.1% (inactive) | 57.1% (inactive) | 95.5% (inactive) | 86.5% (inactive) | 103% (inactive) | 110% (inactive)
11 | COc1ccc2cc(-c3ccc(NC(C)=O)c(=O)o3)ccc2c1 | 100% (inactive) | 87.9% (inactive) | 97.4% (inactive) | 94.1% (inactive) | 96% (inactive) | 89.1% (inactive) | 102% (inactive) | 94.8% (inactive) | 104% (inactive) | 104% (inactive)
12 | CCCCNc1ccc(C#N)c(OCCN(CC)CC)c1 | 102% (inactive) | 94.7% (inactive) | 88.2% (inactive) | 98.1% (inactive) | 103% (inactive) | 93.1% (inactive) | 93.9% (inactive) | 103% (inactive) | 102% (inactive) | 101% (inactive)
13 | CCOC(=O)C1=C(NC)OCC1=O | 111% (inactive) | 99.6% (inactive) | 99.1% (inactive) | 109% (inactive) | 96.5% (inactive) | 85.7% (inactive) | 93.4% (inactive) | 103% (inactive) | 101% (inactive) | 110% (inactive)
14 | O=[N+]([O-])c1ccc(N/N=C(/C(=N/Nc2ccc([N+](=O)[O-])cc2)c2ccccc2)c2ccccc2)cc1 | 16.9% (inactive) | 16.4% (inactive) | 90.3% (inactive) | 93.3% (inactive) | 53.4% (inactive) | 82% (inactive) | 86.3% (inactive) | 78.6% (inactive) | 61% (inactive) | 121% (inactive)
15 | Nc1c(C(=O)Nc2ccncc2)sc2nc3c(cc12)CCCCCC3 | 63.5% (inactive) | 41.9% (inactive) | 84.2% (inactive) | 84.1% (inactive) | 76.2% (inactive) | 90.3% (inactive) | 56.8% (inactive) | 89.6% (inactive) | 84.8% (inactive) | 88.6% (inactive)
16 | CN(C)CCCn1c2c(c3ncccc3c1=O)C(=O)c1ccccc1-2 | 28.6% (inactive) | 20.9% (inactive) | 79% (inactive) | 37.3% (inactive) | 29% (inactive) | 39% (inactive) | 30.7% (inactive) | 34.6% (inactive) | 19.1% (inactive) | 65% (inactive)
17 | C=C1CC[C@@H]2[C@](C)(COC(C)=O)[C@H](OC(C)=O)CC[C@@]2(C)[C@@H]1CC(Sc1ccccc1)C1=CCOC1=O (stereo not given in full) | -38.4% (active) | -39.3% (active) | 87% (inactive) | 51.8% (inactive) | 22.9% (inactive) | 36.4% (inactive) | 13.5% (inactive) | -1.75% (active) | -83.9% (active) | 6.34% (active)
18 | COc1ccc(C(=S)N2CCN(c3ccccc3Cl)CC2)cc1OC | 95.2% (inactive) | 102% (inactive) | 85.6% (inactive) | 85.3% (inactive) | 102% (inactive) | 90.3% (inactive) | 96.4% (inactive) | 89.2% (inactive) | 92.7% (inactive) | 103% (inactive)
19 | O=C(CSc1nc2sc3c(c2c(=O)n1-c1ccccc1)CCCCC3)N/N=C/c1ccc(F)cc1 | 48.6% (inactive) | 26.2% (inactive) | -65.4% (active) | 47.4% (inactive) | 6.96% (active) | 45.8% (inactive) | 50.7% (inactive) | 83.5% (inactive) | 37.1% (inactive) | 48.9% (inactive)
20 | C=C1C(=O)O[C@H]2[C@H]1CC/C(COC(=O)NCc1cc[nH]c1)=C\CC[C@@]1(C)O[C@@H]21 | 24.6% (inactive) | 42.6% (inactive) | 70.4% (inactive) | 83.2% (inactive) | 68.2% (inactive) | 51.7% (inactive) | 91.2% (inactive) | 39.6% (inactive) | 32.3% (inactive) | 54.6% (inactive)
21 | CC(C)=CCC[C@](C)(O)[C@H]1CC[C@]2(C)[C@@H]1CC[C@@H]1[C@@]3(C)Cc4nccnc4C(C)(C)[C@@H]3CC[C@]12C | 70.4% (inactive) | 42% (inactive) | 91.6% (inactive) | 94% (inactive) | 78.2% (inactive) | 44.6% (inactive) | 65.8% (inactive) | 66.9% (inactive) | 83.7% (inactive) | 95.6% (inactive)
22 | CN1CCN(Cc2ccc3c(NNC(=O)c4ccccc4)nc4cc(F)ccc4n23)CC1 | 33.8% (inactive) | 30.7% (inactive) | 48.8% (inactive) | 27.4% (inactive) | 12.2% (inactive) | 39.9% (inactive) | -26.8% (active) | 4.48% (active) | 7.25% (active) | 34.9% (inactive)
23 | O=C1c2cccnc2C(=O)c2c1c(C(=O)NCCCN1CCCCC1)c1ccccn21 | -71.8% (active) | -1.92% (active) | -95.3% (active) | -72.8% (active) | -48.4% (active) | -18% (active) | -99.5% (active) | -61.4% (active) | -71.4% (active) | 13.8% (inactive)
24 | CN(C)CCNC(=O)c1cccc(-c2cnc3ccc(-c4ccc5c(c4)OCO5)nn23)c1 | 46% (inactive) | 10.9% (inactive) | 73.2% (inactive) | 84.3% (inactive) | 86.1% (inactive) | 61.5% (inactive) | 90.8% (inactive) | 81.8% (inactive) | 20.7% (inactive) | 99.5% (inactive)
25 | COc1cc(CNC(=O)/C=C/C=C/c2ccc3c(c2)OCO3)ccc1OCc1cn(-c2ccc(C)c(C)c2)nn1 | 81.3% (inactive) | 91.6% (inactive) | 88.4% (inactive) | 79.5% (inactive) | 86.3% (inactive) | 75.1% (inactive) | 81.7% (inactive) | 56.9% (inactive) | 88.1% (inactive) | 54.1% (inactive)
26 | COc1cc(/C=C\c2cc(/C=C\c3ccc(O)c(OC)c3)n(C(=O)COc3ccc(Cl)cc3Cl)n2)ccc1O | 9.52% (active) | 2.93% (active) | 5.12% (active) | 29% (inactive) | 16.3% (inactive) | 10.2% (inactive) | -12.9% (active) | 5.87% (active) | 3.79% (active) | 26.6% (inactive)
27 | C#CCOc1cccc(Nc2ncnc3ccc(NC(=O)CCl)cc23)c1 | -41.6% (active) | -78.6% (active) | 28% (inactive) | -23.7% (active) | -60.7% (active) | -59.3% (active) | -92.8% (active) | -67.5% (active) | -75.4% (active) | -17.2% (active)
